# Screening results from PubChem.
# PLK1 PBD block = blocks phosphopeptide binding to human PLK1 polo-box domain; P53350; Plk1 PBD binding of FITC phosphopeptide, fluorescence polarization; Potency, µM, without a hit: max response, negative = inhibition, hits mostly inhibitors; 360,000 tested, 2.8% active; note: potency is the fitted concentration of half-maximal effect; series mostly up to about 57 µM; % is set by controls: 0 for no effect and ±100 for the full control effect; nearly all actives have a fitted effect of over 65% in size
# BAZ2B inh = blocks human BAZ2B; Q9UIF8; AlphaScreen BAZ2B-H3K14Ac peptide displacement; Potency, µM (highest dose often 114 µM), for the others: at the top dose activity change, negative = inhibition, hits mostly inhibitors; 360,000 tested, 4.4% active; AID 504333; note: potency is the fitted concentration of half-maximal effect; % is set by controls: 0 for no effect and ±100 for the full control effect; nearly all actives have a fitted effect of over 60% in size
#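 AlphaScreen displacement of biotin-H3(5-23)K14Ac peptide (50 nM final) from BAZ2B (50 nM final) in PBS pH 7.4, 0.01% Tween-20; complex preformed 30 min RT, then compounds (top 110 uM) 30 min RT, beads 20 min dark.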
# PI5P4K alpha inh = blocks human PI5P4K alpha kinase activity. P48426. PI5P4Kalpha enzyme, ADP-Glo luminescence, 60 min; active compounds read low. max response, %. 330,000 tested, 1.2% active. AID 652105; active = max response of -50% or lower; inconclusive = between -30% and -50%; inactive = -30% or higher; note: value at the top dose of about 77 µM; % is set by controls: 0 for no effect and ±100 for the full control effect
#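 Quantitative HTS of the MLSMR library against PI5P4Kalpha with substrate. ATP added last at 5 microM final; room temperature, 60 minutes. Remaining ATP depleted, ADP converted and read as luminescence.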
# HP1b binding inh = inhibitors of HP1-beta chromodomain binding to methylated histone tails; AlphaScreen HP1-beta / biotin-H3K9me3 peptide binding; Potency, µM (highest dose often 114 µM), for inactives: at the highest dose activity change, negative = inhibition, most hits filed as inhibitors; P83916; 390,000 tested, 0.56% active; AID 540317; note: potency is the fitted concentration of half-maximal effect; nearly all actives have a fitted effect of over 70% in size
#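 HP1-beta protein (50 nM final) preincubated 30 min at room temperature with biotinylated H3(1-18)K9me3 peptide (50 nM) in PBS pH 7.4, 0.01% Tween-20, then compound added for 30 min. AlphaScreen streptavidin donor/nickel chelate acceptor beads (10 ug/mL final), 30 min dark, luminescence read.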
# JMJD2A Tudor inh = JMJD2A Tudor domain (human) inhibition; O75164; AlphaScreen JMJD2A-Tudor / H3K4me3 peptide binding; Potency, µM (doses to about 114 µM), without a hit: at the highest dose activity change, negative = inhibition, most hits filed as inhibitors; 390,000 tested, 4.4% active; AID 504339; note: potency is the fitted concentration of half-maximal effect; % is set by controls: 0 for no effect and ±100 for the full control effect; nearly all actives have a fitted effect of over 50% in size
# Target sequence (O75164 whole entry, looked up, the tested form may be a part): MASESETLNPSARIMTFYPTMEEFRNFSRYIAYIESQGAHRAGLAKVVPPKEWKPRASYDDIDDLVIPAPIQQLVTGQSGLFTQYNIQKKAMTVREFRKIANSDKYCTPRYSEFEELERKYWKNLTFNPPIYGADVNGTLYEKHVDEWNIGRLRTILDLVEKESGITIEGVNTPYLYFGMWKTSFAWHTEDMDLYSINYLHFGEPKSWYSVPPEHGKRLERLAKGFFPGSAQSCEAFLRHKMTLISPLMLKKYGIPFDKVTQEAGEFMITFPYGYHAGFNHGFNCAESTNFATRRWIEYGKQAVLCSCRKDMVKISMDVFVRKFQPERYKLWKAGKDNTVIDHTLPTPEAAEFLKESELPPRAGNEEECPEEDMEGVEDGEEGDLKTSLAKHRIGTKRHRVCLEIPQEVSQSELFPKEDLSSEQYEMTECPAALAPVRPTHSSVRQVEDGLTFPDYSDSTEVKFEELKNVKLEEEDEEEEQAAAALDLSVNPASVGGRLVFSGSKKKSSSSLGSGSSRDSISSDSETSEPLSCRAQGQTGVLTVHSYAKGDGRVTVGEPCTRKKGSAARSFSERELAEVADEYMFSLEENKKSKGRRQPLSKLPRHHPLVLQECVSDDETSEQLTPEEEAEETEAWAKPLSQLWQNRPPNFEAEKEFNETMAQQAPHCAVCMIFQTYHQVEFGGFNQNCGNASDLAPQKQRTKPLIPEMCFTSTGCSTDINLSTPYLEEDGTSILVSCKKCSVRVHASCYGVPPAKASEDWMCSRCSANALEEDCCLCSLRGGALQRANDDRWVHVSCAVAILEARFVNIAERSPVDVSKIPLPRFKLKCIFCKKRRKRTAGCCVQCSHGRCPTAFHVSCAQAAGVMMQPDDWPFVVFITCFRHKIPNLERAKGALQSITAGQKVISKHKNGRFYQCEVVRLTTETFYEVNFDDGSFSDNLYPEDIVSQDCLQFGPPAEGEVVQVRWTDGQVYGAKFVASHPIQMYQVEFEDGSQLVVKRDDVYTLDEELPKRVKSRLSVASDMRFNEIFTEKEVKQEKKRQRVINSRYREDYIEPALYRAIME
# G9a block = G9a (human) methyltransferase inhibition | G9a H3K9 monomethylation, AlphaScreen, 2 h | Potency, µM (titrated, usually from 102 µM), for the others: at the top dose activity, negative = inhibition, usual class: inhibitors | 350,000 tested, 8.8% active | AID 504332; note: potency is the fitted concentration of half-maximal effect; % is set by controls: 0 for no effect and ±100 for the full control effect; nearly all actives have a fitted effect of over 75% in size
#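 Using a bead-based AlphaScreen, monomethylated H3K9 product from 2 h room-temperature reactions (G9a 20 nM, peptide 500 nM, SAM 20 uM) was detected with 0.5 ug/mL rabbit anti-H3K9me1 antibody.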
# * = called active by the depositor; ? = inconclusive; · = no result given; [ ] = dose if it differs, or a comment. This is a sample that favours compounds with a hit; in the whole collection about 12% have one here. Unless noted, calls come from the whole dose curve; as a rule, active = well fitted curve in the direction sought with a large enough effect; inconclusive = small, poorly fitted or top-dose-only effect, or another doubt; inactive = no such curve, though single readings can be large; an effect the other way counts as inactive or inconclusive.
SMILES,PLK1 PBD block,BAZ2B inh,PI5P4K alpha inh,HP1b binding inh,JMJD2A Tudor inh,G9a block
O=C(O)CCNc1cc2ccccc2cc1C(=O)O,-12%,·,-11,-21%,40µM*,?
CCN1CCc2c(C#N)c(N3CCCCC3)nc(NCc3ccccc3)c2C1,-4%,56µM*,-4,-20%,?,?
O=C(CC1N=C2c3ccccc3N=C(SCC(=O)Nc3ccccc3F)N2C1=O)NCc1cccs1 (centres undefined),·,?,·,-4%,-26%,14µM*
Cc1ccc(-c2nn(-c3ccc(F)cc3)c3c2cnc2cc(F)c(F)cc23)cc1,·,·,·,6%,-18%,-4%[59 µM]
CC(=O)c1c(C)oc2c1C(=O)c1ccccc1C2=O,-21%,0%,-4,-3%,-21%,-13%
COc1ccc(-c2cc(C(F)(F)F)n3ncc(C(=O)NCC4CCCO4)c3n2)cc1 (centres undefined),7.5µM*,0%,0,-12%,8%[11.4 µM],-8%[59 µM]
Oc1ccc(F)c(CN2CCN(c3ncc(Cc4ccccc4)cn3)CC2)c1,-5%,·,8,·,·,·
O=C(CCCOc1ccc(Cl)cc1Cl)Nc1cccnc1,-4%,5%,3,26%,-16%,45µM*
COc1ccc(/C(O)=C2\C(=O)C(=O)N(CCN(C)C)C2c2cccc(OC)c2OC)cc1Cl (centres undefined),?,?,2,3%,?,45µM*
O=C(O)c1ccc(/C=N/Nc2ncc(C(F)(F)F)cc2Cl)cc1,-5%,-17%,-5,32%,-13%,32µM*
O=c1[nH]c2ccc(Br)cc2c(-c2ccccc2)c1CN1CCOCC1,?,-11%,?,13%,?,50µM*
Cc1nc(SCC(=O)Nc2ccc(Cl)cc2[N+](=O)[O-])nc(C)c1C,?,45µM*,-6,?,?,11µM*
CC(C)Oc1ccccc1C1CC(=O)Nc2cc3c(cc21)OCO3 (centres undefined),-2%,?,·,-39%,56µM*,?
O=C1C2C3C=CC(C4CC34)C2C(=O)N1/N=C/c1ccc(-c2ccc(Cl)cc2[N+](=O)[O-])o1 (centres undefined),-7%,?,-1,?,?,35µM*
CC(C)c1nnc(NC(=O)c2nc(S(=O)(=O)Cc3ccc(F)cc3)ncc2Cl)s1,-22%,-28%,-10,17%[57 µM],?,8.9µM*
Cc1cccc(N2CCN(C(=O)c3ccc4nc(N5CCCCC5)sc4c3)CC2)c1C,-5%,-6%,-3,-22%,-31%,-10%
CC1CCC/C(=C(\C#N)c2nc(-c3cc4ccccc4oc3=O)cs2)C1 (centres undefined),-13%,13%,9,116%,52%,-3%[59 µM]
Cc1cc(C)n(-c2cc(O)c(-n3nc(C)cc3C)cc2O)n1,-19%,-16%,3,?,22µM*,28µM*
c1ccc(-c2nc(-c3cccnc3)cs2)cc1,-6%,5%,6,50%,4%,16%[0.501 µM]
OCCN1CCN(C(=S)c2ccc(Br)cc2)CC1,6.7µM*,-2%,4,0%,-10%,22µM*
COc1ccc(SCC(Cc2ccccc2)N2CCN(CCc3ccccc3)CCC2=O)cc1 (centres undefined),·,·,·,17%,?,·
Cc1nc(-c2ccc(S(=O)(=O)N3CCCN(CCc4ccccc4)CC3)s2)cs1,3%,56µM*,0,-8%,?,50µM*
CCCCCc1c(-c2ccc(Br)cc2)ncn1CCc1ccccc1OC,-5%,·,16,·,·,·
COCC(=O)N(C)C[C@@H]1Oc2ncc(Br)cc2C(=O)N([C@@H](C)CO)C[C@H]1C,-15%,·,2,·,·,·
CC(=O)N1CCN(CCN=CC2=C(O)CC(c3cccs3)CC2=O)CC1 (centres undefined),-1%,9%,-12,40%,-1%,50µM*
SMILES,PLK1 PBD block,BAZ2B inh,PI5P4K alpha inh,HP1b binding inh,JMJD2A Tudor inh,G9a block
Cc1cccc(C)c1NC(=O)C(c1ccccc1)N(C)CCc1ccccc1 (centres undefined),0%,·,-3,·,·,·
Cc1ccc(N2C(=O)c3ccccc3C2C(=O)c2cc(C)ccc2O)cc1 (centres undefined),-5%,-12%,4,?,?,7.9µM*
COc1ccc(CC2(CO)CCN(Cc3cccc(OC)c3OC)CC2)cc1,2%,-14%,-3,27%,-15%,1%
COc1ccc([C@H]2C[C@H](O)[C@@H](n3cc(-c4ccc(F)cc4)nn3)CN2Cc2cccs2)cc1,-12%,·,26,·,·,·
O=c1c2cc(O)c(O)cc2oc2cc(O)c(C3OC(CO)C(O)C(O)C3O)c(O)c12 (centres undefined),0%,13µM*,1,?,7.9µM*,2.8µM*
N#C/C(=C\c1cccs1)C(=O)N1CCOCC1,-2%,-5%,7,15%,-4%,17%[59 µM]
Cc1ccccc1NC(=O)Cn1nnc(-c2ccc(N3CCOCC3)cc2)n1,-3%,-31%,·,30%,-3%,-23%
COc1cc(/C=N/NS(=O)(=O)c2ccc(C)c([N+](=O)[O-])c2)ccc1O,?,·,-2,15%,-9%,?
O=C1NC(=Nc2ccccc2Cl)S/C1=C\c1cc([N+](=O)[O-])ccc1O,-21%,?,-67*,16%,?,35µM*
COc1ccc(C(=O)NCCc2nnc3ccc(SCC(=O)Nc4ccccc4)nn23)cc1,-9%,-11%,-8,17%,-20%,·
O=C(OCC(=O)N1CCN(C(=O)c2ccco2)CC1)c1cc(-c2ccccc2)nc2ccccc12,-16%,?,-13,-19%,?,?
CC1=CS(=O)(=O)CC1Sc1ncn[nH]1 (centres undefined),-7%,-10%,0,11%,?,?
CC(=O)C1=C(O)C(=O)N(CCc2c[nH]c3ccccc23)C1c1ccc(O)cc1 (centres undefined),-9%,-31%,·,8%,89µM*,-23%[59 µM]
CN1C(=O)C(C)(C)c2cc(S(=O)(=O)N3CCC(C(=O)Nc4ccc(Cl)cc4)CC3)ccc21,3%,-29%,5,37%,-14%,10%
O=C(Nc1nnc([C@H]2C[C@H](O)[C@@H](CO)O2)s1)c1cccc(Oc2ccccc2)c1,-17%,·,?,·,·,·
Cc1ccccc1-n1nc2c(c1NC(=O)c1cc3ccccc3o1)CS(=O)(=O)C2,-13%,-3%,-28,15%,-22%,45µM*
Cc1ccc(SCCCCN2CCNCC2)cc1,17µM*,40µM*,-11,12%,11µM*,8.9µM*
N#Cc1c(C(F)(F)F)cc(-c2ccccc2)[nH]c1=O,-9%,-3%,·,50%,2%,-41%[0.0925 µM]
